# Inconclusive results are not listed. Where a call stands in place of a potency, no number is given. The source made the active and inactive calls. Calls follow the shape of the dose curve; as a rule, active = well fitted curve in the direction sought with a large enough effect; inconclusive = small, poorly fitted or top-dose-only effect, or another doubt; inactive = no such curve, though single readings can be large; an effect the other way counts as inactive or inconclusive.
# How the values were obtained:
# [1] = qHTS of pediatric cancer cell lines to identify multiple opportunities for drug repurposing: Primary screen for Rh18 cells (AID 1347102); also: nearly all actives have a fitted effect of over 65% in size
# Outline: (§1)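 Viability after 48 h compound treatment at 37C, 500-1,000 cells/well, read as ATP luminescence with CellTiter-Glo. Primary screens used 11-point (MIPE, 0.78 nM-46 µM) or 8-point (NPC, 0.59 nM-46 µM) final concentrations; follow-up screens used 11-point dilutions.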
# [2] = qHTS of pediatric cancer cell lines to identify multiple opportunities for drug repurposing: Primary screen for OHS-50 cells (AID 1347103); also: nearly all actives have a fitted effect of over 40% in size; also: potency is read from the fitted curve at half-maximal effect
# Outline: (§2)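 Cells (500-1,000/well) rested 5 h, then received compounds for 48 h; metabolically active cells were measured by CellTiter-Glo luminescence. Final concentrations spanned up to 46 µM (MIPE, 11-point) or 0.59 nM-46 µM (NPC, 8-point) in primary screens, 11-point in follow-ups.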
# [3] = qHTS of pediatric cancer cell lines to identify multiple opportunities for drug repurposing: Primary screen for RD cells (AID 1347104); also: nearly all actives have a fitted effect of over 55% in size; also: potency is read from the fitted curve at half-maximal effect
# Outline: (§3)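 500-1,000 cells/well; 5 h pre-incubation 37 °C/5% CO2; compound pinned; 48 h; CellTiter-Glo, 15 min RT; luminescence. MIPE 11-pt from 0.78 nM, NPC 8-pt from 0.59 nM final. Bortezomib 2.3 µM final as positive control.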
# [4] = qHTS of pediatric cancer cell lines to identify multiple opportunities for drug repurposing: Primary screen for MG 63 (6-TG R) cells (AID 1347105); also: nearly all actives have a fitted effect of over 50% in size; also: potency is read from the fitted curve at half-maximal effect
# Outline: as §3
# [5] = qHTS of pediatric cancer cell lines to identify multiple opportunities for drug repurposing: Primary screen for control Hh wild type fibroblast cells (AID 1347106);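 also: a drop in luminescence marks cytotoxicity and a rise apparent proliferation; nearly all actives have a fitted effect of over 55% in size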
# Outline: as §1
# [6] = qHTS of pediatric cancer cell lines to identify multiple opportunities for drug repurposing: Primary screen for Rh30 cells (AID 1347107); also: nearly all actives have a fitted effect of over 75% in size; also: potency is read from the fitted curve at half-maximal effect
# Outline: as §1
# [7] = qHTS of pediatric cancer cell lines to identify multiple opportunities for drug repurposing: Primary screen for Rh41 cells (AID 1347108); also: nearly all actives have a fitted effect of over 70% in size; also: potency is read from the fitted curve at half-maximal effect;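 as to activity change, negative = cytotoxic: luminescence drop marks cytotoxic hits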
# Outline: as §3
# [8] = qHTS of pediatric cancer cell lines to identify multiple opportunities for drug repurposing: Primary screen for BT-12 cells (AID 1347101); also: potency is read from the fitted curve at half-maximal effect; nearly all actives have a fitted effect of over 25% in size
# Outline: as §2
# [9] = qHTS of pediatric cancer cell lines to identify multiple opportunities for drug repurposing: Confirmatory screen for NB1643 cells (AID 1347109); also: nearly all actives have a fitted effect of over 45% in size; also: potency is read from the fitted curve at half-maximal effect
# Outline: as §1
# [10] = qHTS of pediatric cancer cell lines to identify multiple opportunities for drug repurposing: Confirmatory screen for A673 cells (AID 1347110); also: nearly all actives have a fitted effect of over 65% in size; also: potency is read from the fitted curve at half-maximal effect
# Outline: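 A673 cells seeded at 500-1,000 cells/well, rested 5 h, then dosed; primary MIPE 11-point (0.78 nM to 46 µM), NPC (0.59 nM to 46 µM); confirmatory 11-point. CellTiter-Glo luminescence after 48 h.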
# [11] = qHTS of pediatric cancer cell lines to identify multiple opportunities for drug repurposing: Confirmatory screen for SK-N-MC cells (AID 1347111);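 also: cells exposed to compound for 48 h before the readout; nearly all actives have a fitted effect of over 70% in size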; also: potency is read from the fitted curve at half-maximal effect
# Outline: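 SK-N-MC cells at 500-1,000 cells/well in growth media were pre-incubated 5 h, then exposed to compounds at 11-point dilutions for 48 h at 37 degrees C, 5% CO2. Viability was read as CellTiter-Glo luminescence.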
# [12] = qHTS of pediatric cancer cell lines to identify multiple opportunities for drug repurposing: Confirmatory screen for BT-12 cells (AID 1347112); also: nearly all actives have a fitted effect of over 55% in size; also: potency is read from the fitted curve at half-maximal effect
# Outline: as §1
# [13] = qHTS of pediatric cancer cell lines to identify multiple opportunities for drug repurposing: Confirmatory screen for LAN-5 cells (AID 1347113); also: nearly all actives have a fitted effect of over 65% in size; also: potency is read from the fitted curve at half-maximal effect
# Outline: as §1
# [14] = qHTS of pediatric cancer cell lines to identify multiple opportunities for drug repurposing: Confirmatory screen for DAOY cells (AID 1347114); also: nearly all actives have a fitted effect of over 65% in size
# Outline: (§4)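 Viability measured as metabolically active cells via CellTiter-Glo luminescence following 48 hours of compound exposure, 11-point dilutions in confirmatory testing. 500-1,000 cells/well plated 5 hours before dosing; controls were DMSO and 2.3 µM bortezomib.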
# [15] = qHTS of pediatric cancer cell lines to identify multiple opportunities for drug repurposing: Confirmatory screen for NB-EBc1 cells (AID 1347115); also: nearly all actives have a fitted effect of over 45% in size; also: potency is read from the fitted curve at half-maximal effect
# Outline: as §1
# [16] = qHTS of pediatric cancer cell lines to identify multiple opportunities for drug repurposing: Confirmatory screen for SJ-GBM2 cells (AID 1347116); also: nearly all actives have a fitted effect of over 60% in size
# Outline: as §4
# [17] = qHTS of pediatric cancer cell lines to identify multiple opportunities for drug repurposing: Confirmatory screen for BT-37 cells (AID 1347117); conditions: BT-37 pediatric cancer cells, viability; activity change, negative = cytotoxic: at 45.9 µM (top of the series); also: nearly all actives have a fitted effect of over 55% in size; also: potency is read from the fitted curve at half-maximal effect
# Outline: as §1
# [18] = qHTS of pediatric cancer cell lines to identify multiple opportunities for drug repurposing: Confirmatory screen for TC32 cells (AID 1347118); also: nearly all actives have a fitted effect of over 65% in size; also: potency is read from the fitted curve at half-maximal effect
# Outline: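 Measured quantity: luminescence from CellTiter-Glo, reflecting metabolically active TC32 cells following 48 h of compound. Curves came straight from multi-point titrations, with 8 or 11 points in primary and 11 in confirmatory screening.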
# [19] = qHTS of pediatric cancer cell lines to identify multiple opportunities for drug repurposing: Confirmatory screen for MG 63 (6-TG R) cells (AID 1347119); also: nearly all actives have a fitted effect of over 55% in size; also: potency is read from the fitted curve at half-maximal effect
# Outline: as §1
# [20] = qHTS of pediatric cancer cell lines to identify multiple opportunities for drug repurposing: Confirmatory screen for control Hh wild type fibroblast cells (AID 1347121); also: nearly all actives have a fitted effect of over 70% in size
# Outline: as §1
structure (smiles),measurement,setting,value
C[C@@H](NCc1cc2ccccc2[nH]1)c1cccc2ccccc12,Potency,[1],inactive
same,Potency,[2],inactive
same,Potency,[3],inactive
same,Potency,[4],inactive
same,Potency,[5],inactive
same,Potency,[6],inactive
same,Potency,[7],inactive
C[C@@H]1C(=O)O[C@H]2CC34[C@H]5C[C@@H](C(C)(C)C)C36[C@H](OC(=O)[C@@H]6O)O[C@@]4(C(=O)O5)[C@]21O (stereo partly drawn),Potency,[1],inactive
same,Potency,[2],inactive
same,Potency,[3],inactive
same,Potency,[4],inactive
same,Potency,[5],inactive
same,Potency,[6],inactive
same,Potency,[7],inactive
CC[C@]12C=CCN3CC[C@@]4(c5cc([C@@]6(C(=O)OC)C[C@H]7C[C@@H](C(C)(F)F)CN(Cc8c6[nH]c6ccccc86)C7)c(OC)cc5N(C)[C@H]4[C@@](O)(C(=O)OC)[C@H]1OC(C)=O)[C@@H]32,Potency,[8],0.0343 µM (active)
same,Potency,[3],0.0059 µM (active)
same,Potency,[9],inactive
same,Potency,[10],0.522 µM (active)
same,Potency,[11],9.27 µM (active)
same,Potency,[12],inactive
same,Potency,[13],inactive
same,Potency,[14],inactive
same,Potency,[15],inactive
same,Potency,[16],inactive
same,Potency,[17],inactive
same,Potency,[18],9.27 µM (active)
same,Potency,[19],inactive
same,Potency,[20],inactive
O=S(=O)(O)CCSSCCS(=O)(=O)O,Potency,[1],inactive
same,Potency,[2],inactive
same,Potency,[3],inactive
same,Potency,[4],inactive
same,Potency,[5],inactive
same,Potency,[6],inactive
same,Potency,[7],inactive
same,Potency,[9],inactive
same,Potency,[10],inactive
same,Potency,[11],inactive
same,Potency,[13],inactive
same,Potency,[14],inactive
same,Potency,[15],inactive
same,Potency,[16],inactive
same,Potency,[17],inactive
same,Potency,[18],inactive
same,Potency,[19],inactive
same,Potency,[20],inactive
CC(=O)ON=C1C(c2c(O)[nH]c3cc(Br)ccc23)=Nc2ccccc21,Potency,[8],19.3 µM (active)
same,Potency,[3],6.62 µM (active)
same,Potency,[5],inactive
same,Potency,[7],2.96 µM (active)
same,Potency,[9],16.5 µM (active)
same,Potency,[10],7.37 µM (active)
same,Potency,[11],8.27 µM (active)
same,Potency,[12],18.5 µM (active)
same,Potency,[13],14.7 µM (active)
same,Potency,[15],16.5 µM (active)
same,Potency,[17],16.5 µM (active)
same,Potency,[18],16.5 µM (active)
same,Potency,[19],18.5 µM (active)
same,Potency,[20],inactive
C=C(C)[C@@H]1CC[C@]2(C)CC[C@]3(C)[C@H](CC[C@@H]4[C@@]5(C)CC[C@H](O)C(C)(C)[C@H]5CC[C@]43C)[C@@H]12,Potency,[1],inactive
same,Potency,[2],inactive
same,Potency,[3],inactive
same,Potency,[4],inactive
same,Potency,[5],inactive
same,Potency,[6],inactive
same,Potency,[7],inactive
O=c1[nH]c(=O)n([C@H]2C[C@@H](O)[C@@H](CO)O2)cc1F,Potency,[8],6.11 µM (active)
same,Potency,[3],16.6 µM (active)
same,Potency,[4],18.7 µM (active)
same,Potency,[6],2.35 µM (active)
same,Potency,[7],1.48 µM (active)
CC(O)(C#Cc1ccc2c(c1)N(c1nc(N)ncc1Cl)CC2)c1nccs1 (stereo not drawn),Potency,[1],inactive
same,Potency,[2],24.3 µM (active)
same,Potency,[3],18.7 µM (active)
same,Potency,[4],9.35 µM (active)
same,Potency,[5],inactive
same,Potency,[6],inactive
same,Potency,[7],inactive
c1cc(CN2CCCNCCNCCCNCC2)ccc1CN1CCCNCCNCCCNCC1,Potency,[1],inactive
same,Potency,[2],inactive
same,Potency,[3],inactive
same,Potency,[4],inactive
same,Potency,[5],inactive
same,Potency,[6],inactive
CC(C)Oc1ccc(C(=O)N[C@H](CNC(=O)CN(C)C)Cc2ccc(-c3cn4cccc([C@H](C)O)c4n3)cc2)cc1Cl,Potency,[8],1.93 µM (active)
same,Potency,[2],2.43 µM (active)
same,Potency,[5],inactive
